# ± gives the standard deviation of the averaged measurements.
# Tests used:
# Assay in all cases: promoter activity interaction Z-score (Lux/OD deviation from empty-vector control); higher = stronger promoter induction by the compound
# [1] = tested on: E. coli BW25113 soxSp lux reporter
# Procedure, shortened: (§1)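 Four 1:2 dilutions of each compound were tested in biological duplicates on E. coli BW25113 carrying low-copy luxCDABE promoter reporters, either wild type or deleted for one of three genes. Cultures of 40 µl LB Lennox in 384-well plates were kept at 37°C and read for OD600 and luminescence every 30 min for 12 h. Integration windows were 0–8 h for wild type and 1–9 h for deletion strains, and wells under 10% of the median growth value were discarded. The score is a Z-transformed residual of growth-normalised luminescence relative to a control fit.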
# [2] = tested on: E. coli BW25113 tolCp lux reporter
# Procedure, shortened: as §1
# [3] = tested on: E. coli BW25113 acrABp lux reporter
# Procedure, shortened: as §1
# [4] = tested on: E. coli BW25113 marRABp lux reporter
# Procedure, shortened: as §1
# [5] = tested on: E. coli BW25113 micFp lux reporter
# Procedure, shortened: as §1
# [6] = tested on: E. coli BW25113 ompFp lux reporter
# Procedure, shortened: as §1
# [7] = tested on: E. coli BW25113 robp lux reporter
# Procedure, shortened: as §1
# [8] = 0.25 µg/ml, genetic background: Δrob
# [9] = 0.25 µg/ml, genetic background: ΔsoxS
# [10] = 0.51 µg/ml, genetic background: wild type
# [11] = 0.51 µg/ml, genetic background: ΔmarA
# [12] = 0.51 µg/ml, genetic background: Δrob
# [13] = 0.51 µg/ml, genetic background: ΔsoxS
# [14] = 21.6 µg/ml, genetic background: wild type
# [15] = 21.6 µg/ml, genetic background: ΔmarA
# [16] = 21.6 µg/ml, genetic background: Δrob
# [17] = 21.6 µg/ml, genetic background: ΔsoxS
# [18] = 43.2 µg/ml, genetic background: wild type
# [19] = 43.2 µg/ml, genetic background: ΔmarA
# [20] = 43.2 µg/ml, genetic background: Δrob
# [21] = 43.2 µg/ml, genetic background: ΔsoxS
# [22] = 86.4 µg/ml, genetic background: wild type
# [23] = 86.4 µg/ml, genetic background: ΔmarA
# [24] = 86.4 µg/ml, genetic background: Δrob
# [25] = 86.4 µg/ml, genetic background: ΔsoxS
# [26] = 172.7 µg/ml, genetic background: wild type
# [27] = 172.7 µg/ml, genetic background: ΔmarA
# [28] = 172.7 µg/ml, genetic background: Δrob
# [29] = 172.7 µg/ml, genetic background: ΔsoxS
smiles,measurement,setting,value
N=C(NCCCCCCNC(=N)NC(=N)Nc1ccc(Cl)cc1)NC(=N)Nc1ccc(Cl)cc1 [Chlorhexidine],promoter activity interaction Z-score,[1]; [8],0.236 ± 0.22
same,promoter activity interaction Z-score,[1]; [9],0.165 ± 0.005
same,promoter activity interaction Z-score,[1]; [10],-0.166 ± 0.08
same,promoter activity interaction Z-score,[1]; [11],0.198 ± 0.063
same,promoter activity interaction Z-score,[1]; [12],-0.014 ± 0.063
same,promoter activity interaction Z-score,[1]; [13],-0.0376 ± 0.072
same,promoter activity interaction Z-score,"[2]; 0.063 µg/ml, genetic background: wild type",0.313 ± 0.44
same,promoter activity interaction Z-score,"[2]; 0.063 µg/ml, genetic background: ΔmarA",0.0546 ± 1.2
same,promoter activity interaction Z-score,"[2]; 0.063 µg/ml, genetic background: Δrob",0.212 ± 0.98
same,promoter activity interaction Z-score,"[2]; 0.063 µg/ml, genetic background: ΔsoxS",0.135 ± 0.81
same,promoter activity interaction Z-score,"[2]; 0.13 µg/ml, genetic background: wild type",0.112 ± 0.076
same,promoter activity interaction Z-score,"[2]; 0.13 µg/ml, genetic background: ΔmarA",-0.214 ± 1.4
same,promoter activity interaction Z-score,"[2]; 0.13 µg/ml, genetic background: Δrob",-0.155 ± 0.64
same,promoter activity interaction Z-score,"[2]; 0.13 µg/ml, genetic background: ΔsoxS",0.18 ± 2
same,promoter activity interaction Z-score,"[2]; 0.25 µg/ml, genetic background: wild type",-0.564 ± 0.81
same,promoter activity interaction Z-score,"[2]; 0.25 µg/ml, genetic background: ΔmarA",-0.365 ± 0.86
same,promoter activity interaction Z-score,[2]; [8],0.568 ± 0.35
same,promoter activity interaction Z-score,[2]; [9],0.574 ± 0.065
same,promoter activity interaction Z-score,[2]; [10],-0.539 ± 0.4
same,promoter activity interaction Z-score,[2]; [11],0.431 ± 0.064
same,promoter activity interaction Z-score,[2]; [12],-0.613 ± 0.62
same,promoter activity interaction Z-score,[2]; [13],0.378 ± 0.96
COc1ccc2[nH]c([S+]([O-])Cc3ncc(C)c(OC)c3C)nc2c1 (centres undefined) [Omeprazole],promoter activity interaction Z-score,[3]; [14],-0.337 ± 0.014
same,promoter activity interaction Z-score,[3]; [15],0.346 ± 0.48
same,promoter activity interaction Z-score,[3]; [16],-0.0504 ± 0.066
same,promoter activity interaction Z-score,[3]; [17],-0.13 ± 0.54
same,promoter activity interaction Z-score,[3]; [18],-0.353 ± 0.082
same,promoter activity interaction Z-score,[3]; [19],-0.358 ± 0.072
same,promoter activity interaction Z-score,[3]; [20],-0.105 ± 0.12
same,promoter activity interaction Z-score,[3]; [21],-0.0181 ± 0.095
same,promoter activity interaction Z-score,[3]; [22],-0.362 ± 0.37
same,promoter activity interaction Z-score,[3]; [23],-0.395 ± 0.11
same,promoter activity interaction Z-score,[3]; [24],-0.192 ± 0.19
same,promoter activity interaction Z-score,[3]; [25],-0.303 ± 0.19
same,promoter activity interaction Z-score,[3]; [26],-0.479 ± 0.43
same,promoter activity interaction Z-score,[3]; [27],-0.193 ± 0.65
same,promoter activity interaction Z-score,[3]; [28],-0.199 ± 0.17
same,promoter activity interaction Z-score,[3]; [29],-0.532 ± 0.35
same,promoter activity interaction Z-score,[4]; [14],-0.572 ± 0.095
same,promoter activity interaction Z-score,[4]; [15],-0.27 ± 0.18
same,promoter activity interaction Z-score,[4]; [16],-0.128 ± 0.18
same,promoter activity interaction Z-score,[4]; [17],-0.226 ± 0.23
same,promoter activity interaction Z-score,[4]; [18],-0.301 ± 0.098
same,promoter activity interaction Z-score,[4]; [19],-0.0417 ± 0.55
same,promoter activity interaction Z-score,[4]; [20],-0.0764 ± 0.16
same,promoter activity interaction Z-score,[4]; [21],-0.0512 ± 0.083
same,promoter activity interaction Z-score,[4]; [22],-0.582 ± 0.15
same,promoter activity interaction Z-score,[4]; [23],-0.305 ± 0.32
same,promoter activity interaction Z-score,[4]; [24],-0.229 ± 0.12
same,promoter activity interaction Z-score,[4]; [25],-0.22 ± 0.21
same,promoter activity interaction Z-score,[4]; [26],-0.5175 ± 0.0031
same,promoter activity interaction Z-score,[4]; [27],-0.6 ± 0.24
same,promoter activity interaction Z-score,[4]; [28],-0.408 ± 0.15
same,promoter activity interaction Z-score,[4]; [29],-0.421 ± 0.089
same,promoter activity interaction Z-score,[5]; [14],-0.467 ± 0.1
same,promoter activity interaction Z-score,[5]; [15],-0.0778 ± 0.095
same,promoter activity interaction Z-score,[5]; [16],-0.00843 ± 0.2
same,promoter activity interaction Z-score,[5]; [17],-0.201 ± 0.026
same,promoter activity interaction Z-score,[5]; [18],-0.228 ± 0.15
same,promoter activity interaction Z-score,[5]; [19],-0.00184 ± 0.029
same,promoter activity interaction Z-score,[5]; [20],0.0425 ± 0.23
same,promoter activity interaction Z-score,[5]; [21],-0.0104 ± 0.033
same,promoter activity interaction Z-score,[5]; [22],-0.311 ± 0.11
same,promoter activity interaction Z-score,[5]; [23],0.141 ± 0.0042
same,promoter activity interaction Z-score,[5]; [24],0.11 ± 0.088
same,promoter activity interaction Z-score,[5]; [25],0.0651 ± 0.15
same,promoter activity interaction Z-score,[5]; [26],-0.637 ± 0.076
same,promoter activity interaction Z-score,[5]; [27],0.0179 ± 0.059
same,promoter activity interaction Z-score,[5]; [28],-0.0934 ± 0.045
same,promoter activity interaction Z-score,[5]; [29],-0.467 ± 0.12
same,promoter activity interaction Z-score,[6]; [14],-0.482 ± 0.29
same,promoter activity interaction Z-score,[6]; [15],-0.539 ± 0.12
same,promoter activity interaction Z-score,[6]; [16],-0.476 ± 0.1
same,promoter activity interaction Z-score,[6]; [17],-0.299 ± 0.19
same,promoter activity interaction Z-score,[6]; [18],-0.42 ± 0.17
same,promoter activity interaction Z-score,[6]; [19],-0.516 ± 0.55
same,promoter activity interaction Z-score,[6]; [20],-0.244 ± 0.2
same,promoter activity interaction Z-score,[6]; [21],-0.555 ± 0.25
same,promoter activity interaction Z-score,[6]; [22],-1.02 ± 0.014
same,promoter activity interaction Z-score,[6]; [23],-0.56 ± 0.35
same,promoter activity interaction Z-score,[6]; [24],-0.352 ± 0.17
same,promoter activity interaction Z-score,[6]; [25],-0.773 ± 0.19
same,promoter activity interaction Z-score,[6]; [26],-0.996 ± 0.11
same,promoter activity interaction Z-score,[6]; [27],-0.786 ± 0.12
same,promoter activity interaction Z-score,[6]; [28],-1.14 ± 0.44
same,promoter activity interaction Z-score,[6]; [29],-1.41 ± 0.14
same,promoter activity interaction Z-score,[7]; [14],-0.44 ± 0.32
same,promoter activity interaction Z-score,[7]; [15],-0.171 ± 0.43
same,promoter activity interaction Z-score,[7]; [16],-0.295 ± 0.01
same,promoter activity interaction Z-score,[7]; [17],0.394 ± 0.34
same,promoter activity interaction Z-score,[7]; [18],0.141 ± 0.33
same,promoter activity interaction Z-score,[7]; [19],0.325 ± 0.23
same,promoter activity interaction Z-score,[7]; [20],-0.173 ± 0.37
same,promoter activity interaction Z-score,[7]; [21],0.145 ± 0.46
same,promoter activity interaction Z-score,[7]; [22],-0.722 ± 0.046
same,promoter activity interaction Z-score,[7]; [23],0.298 ± 0.23
same,promoter activity interaction Z-score,[7]; [24],-0.445 ± 0.32
same,promoter activity interaction Z-score,[7]; [25],-0.519 ± 0.64
same,promoter activity interaction Z-score,[7]; [26],-0.656 ± 0.28
same,promoter activity interaction Z-score,[7]; [27],-0.167 ± 0.31
same,promoter activity interaction Z-score,[7]; [28],-0.507 ± 0.035
same,promoter activity interaction Z-score,[7]; [29],-0.379 ± 0.46
same,promoter activity interaction Z-score,[1]; [14],-0.231 ± 0.11
same,promoter activity interaction Z-score,[1]; [15],-0.202 ± 0.05
same,promoter activity interaction Z-score,[1]; [16],-0.257 ± 0.062
same,promoter activity interaction Z-score,[1]; [17],-0.178 ± 0.32
same,promoter activity interaction Z-score,[1]; [18],-0.256 ± 0.0098
same,promoter activity interaction Z-score,[1]; [19],-0.206 ± 0.022
same,promoter activity interaction Z-score,[1]; [20],-0.175 ± 0.12
same,promoter activity interaction Z-score,[1]; [21],-0.281 ± 0.054
same,promoter activity interaction Z-score,[1]; [22],-0.301 ± 0.081
same,promoter activity interaction Z-score,[1]; [23],-0.305 ± 0.1
same,promoter activity interaction Z-score,[1]; [24],-0.0539 ± 0.1
same,promoter activity interaction Z-score,[1]; [25],-0.344 ± 0.12
same,promoter activity interaction Z-score,[1]; [26],-0.333 ± 0.024
same,promoter activity interaction Z-score,[1]; [27],-0.374 ± 0.013
same,promoter activity interaction Z-score,[1]; [28],-0.226 ± 0.14
same,promoter activity interaction Z-score,[1]; [29],-0.806 ± 0.14
same,promoter activity interaction Z-score,[2]; [14],-0.0562 ± 0.63
same,promoter activity interaction Z-score,[2]; [15],-0.81 ± 0.13
same,promoter activity interaction Z-score,[2]; [16],-0.978 ± 0.82
same,promoter activity interaction Z-score,[2]; [17],-0.661 ± 0.85
same,promoter activity interaction Z-score,[2]; [18],0.122 ± 0.9
same,promoter activity interaction Z-score,[2]; [19],-0.409 ± 0.93
same,promoter activity interaction Z-score,[2]; [20],-0.642 ± 0.94
same,promoter activity interaction Z-score,[2]; [21],0.332 ± 0.16
same,promoter activity interaction Z-score,[2]; [22],-0.33 ± 0.54
same,promoter activity interaction Z-score,[2]; [23],0.11 ± 0.23
same,promoter activity interaction Z-score,[2]; [24],0.71 ± 0.025
same,promoter activity interaction Z-score,[2]; [25],0.0744 ± 0.91
same,promoter activity interaction Z-score,[2]; [26],0.169 ± 0.58
same,promoter activity interaction Z-score,[2]; [27],-0.0827 ± 1.5
same,promoter activity interaction Z-score,[2]; [28],0.0999 ± 0.066
same,promoter activity interaction Z-score,[2]; [29],-0.969 ± 0.63
